Source: PubChem (Buhrlage Lab, Dana-Farber Cancer Institute and Novartis Institutes for BioMedical Research (Cambridge, Mass))
Sampled rows, rich in hits. Any-hit rate of the full collection: about 13%.
USP17 block: blocks human USP17 ubiquitin-rhodamine cleavage; 6.5% of 47,000 active; A8MUK1; purified USP17, Ub-rhodamine cleavage fluorescence, 3 h; inhibition, % at 50 µM
USP8 block: inhibitors of human USP8 deubiquitinase; purified USP8, Ub-rhodamine cleavage fluorescence, 30 min; 4.2% of 47,000 active; inhibition, % at 20 µM
USP10 inh: blocks human USP10 ubiquitin-rhodamine cleavage. Q14694. purified USP10, Ub-rhodamine fluorescence, 60 min. inhibition, % at 20 µM. 1.1% of 47,000 active
USP28 block: human USP28 deubiquitinase inhibition. Q96RU2. purified USP28, Ub-rhodamine cleavage fluorescence, 30 min. inhibition, % at 25 µM. 3% of 47,000 active
USP30 block: blocks human USP30 ubiquitin-rhodamine cleavage. Q70CQ3. purified USP30, Ub-rhodamine cleavage fluorescence. inhibition, % at 25 µM. 5.3% of 47,000 active. AID 1645860
Target sequence (Q70CQ3 whole entry, looked up): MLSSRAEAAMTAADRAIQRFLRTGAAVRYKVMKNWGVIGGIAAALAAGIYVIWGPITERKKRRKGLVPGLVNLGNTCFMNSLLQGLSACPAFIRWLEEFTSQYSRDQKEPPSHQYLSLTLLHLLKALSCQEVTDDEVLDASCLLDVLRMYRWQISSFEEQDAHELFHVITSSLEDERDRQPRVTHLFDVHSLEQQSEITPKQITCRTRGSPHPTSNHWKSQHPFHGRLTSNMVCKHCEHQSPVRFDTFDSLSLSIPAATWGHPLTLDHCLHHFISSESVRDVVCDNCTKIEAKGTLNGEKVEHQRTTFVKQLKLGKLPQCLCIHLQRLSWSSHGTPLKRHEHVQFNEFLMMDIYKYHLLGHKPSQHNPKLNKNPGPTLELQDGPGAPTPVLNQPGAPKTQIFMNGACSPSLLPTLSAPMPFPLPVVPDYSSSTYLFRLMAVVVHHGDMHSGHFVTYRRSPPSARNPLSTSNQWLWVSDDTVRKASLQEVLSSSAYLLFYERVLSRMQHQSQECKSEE
Numbers without * were called inactive; · = no result shown. Rule as the data show it: active = inhibition above about 30%; inactive = the rest.

SMILES	USP17 block	USP8 block	USP10 inh	USP28 block	USP30 block
COc1ccc(NC(=O)Cn2c(=O)n(CC(=O)NCc3ccc(C)cc3)c(=O)c3sccc32)cc1OC	71*	1	13	70*	75*
COc1ccc(-c2nn3c(c2C)NC(=O)CC3C(=O)Nc2ccc3c(c2)OCO3)cc1 (stereo not drawn)	8	15	10	26	38*
N#Cc1ccccc1-c1ccccc1C(=O)NCc1ccccc1	0	7	0	-1	-3
COc1ccc(-c2nc(-c3ccc(OC)cc3)c(S(=O)(=O)CC(=O)Nc3ccc(F)cc3)[nH]2)cc1	-2	-7	10	-19	30*
COc1ccccc1N1CCN(C(=O)/C=C/c2ccc(OCc3ccccc3)cc2)CC1	-1	1	5	-7	-13
O=C(/C=C/c1cn(-c2ccccc2)nc1-c1cc2ccccc2o1)NCc1ccccc1F	-13	9	-10	-5	-7
O=C(Cn1c(=O)n(Cc2ccc3c(c2)OCO3)c(=O)c2ccccc21)c1ccccc1	23	36*	0	12	36*
c1ccc(CNc2ccc(-c3nc(-c4ccccc4)no3)nn2)cc1	10	42*	6	-10	-21
COCCOc1cccc(CN2CCCC(c3nnc4n3CCNCC4)C2)c1 (stereo not drawn)	6	-7	2	-2	2
O=C(Nc1ccc(F)cc1)c1ccc2c(c1)C1C3CCC(C3)C1C(c1ccccc1)N2 (stereo not drawn)	2	8	11	3	32*
O=C(CCCn1c(=O)c2sccc2n(Cc2ccc(F)cc2)c1=O)NCc1ccco1	29	33*	1	6	23
Cn1c(SCCOc2ccccc2Cl)nnc1-c1ccc2c(c1)OCCO2	17	5	3	38*	39*
O=C(CSc1nncc2ccccc12)Nc1ccc2c(c1)OCO2	-9	-22	2	10	57*
N#Cc1cccc(NC(=O)COC(=O)c2ccccc2OCc2ccc(Cl)cc2)c1	-4	0	5	8	6
O=C(OCc1ccc(Br)cc1)c1ccc2ccccc2n1	22	26	12	82*	23
CCOc1ccc(NC(=O)Cn2c(=O)n(CC(=O)NCc3ccc(C)cc3)c(=O)c3sccc32)cc1	·	30	18	15	70*
CC(C)[C@H]1OC(=O)/C=C/C=C\C=C/C=C/C=C/C=C/C[C@H](O)[C@H](C)[C@H](O)C[C@@H](O)C[C@H](O)C[C@@H](O)C[C@H](O)C[C@H](O)C[C@H](O)C[C@H](O)/C=C/[C@@H]1C	-74	-154	-6	-48	-275
Cc1ccc(C)c(-c2nc(Cn3c(=O)c4c(C)cc(C)nc4n(C)c3=O)c(C)o2)c1	19	-38	-4	-7	-34
CCCCN(CCCNC(=O)c1cc(Nc2ccc(OC)cc2)nc2ccccc12)c1ccccc1	-1	9	6	-6	1
Cc1ccc(OC(C)C(=O)Nc2ccc3nsnc3c2)cc1C (stereo not drawn)	4	45*	0	-64	-19
COc1ccc(CCNC(=O)c2ccccc2N2C(=O)N3CCc4c([nH]c5ccc(OC)cc45)[C@@]3(C)C2=O)cc1	43*	4	2	-2	41*
CCOc1cc2[nH]c(=O)n(CC3CCC(C(=O)NCCc4c[nH]c5ccccc45)CC3)c(=O)c2cc1OCC (stereo not drawn)	23	-10	19	-6	37*
O=C(c1cnn2cccnc12)N1CCn2c(nnc2C2CC2)C1	18	26	3	16	27
O=C1CC(c2ccccc2)S(=O)(=O)c2ccccc2N1Cc1ccccc1F (stereo not drawn)	39*	14	6	8	29
Cc1ccc(NC(=O)C2CCCC2)cc1S(=O)(=O)N1CCOCC1	-14	-3	0	-9	-5
SMILES	USP17 block	USP8 block	USP10 inh	USP28 block	USP30 block
CN(Cc1ccccc1)C(=O)CSc1nnc(-c2ccc3c(c2)OCO3)o1	5	-20	2	19	29
O=C(Nc1ccc(N2CCN(Cc3ccc(F)cc3)C2=O)nc1)c1ccc2c(c1)OCO2	24	-4	-1	-5	-19
Cc1ccc(C(=O)c2cn(CC(=O)Nc3ccc(F)c(F)c3)c3ccc(F)cc3c2=O)cc1	-9	-10	12	-18	-102
Cc1noc(-c2ccnc(-n3cnc(C(=O)NCc4ccccc4C)c3)c2)n1	1	0	0	-5	10
CC[C@@H]1/C=C/C=C\C[C@H](C)[C@@H](O)[C@](C)(O)C(=O)[C@H](C)[C@@H](O)[C@H](C)C(=O)[C@H](C)[C@@H](O)[C@H](C)/C=C/C(=O)O[C@H]2[C@@H](C)[C@@H](CC1O)O[C@@]1(CC[C@@H](C)[C@@H](C[C@H](C)O)O1)[C@@H]2C (stereo partly drawn)	-19	9	3	-2	-16
COC(=O)CN1c2ccccc2NC2=C(C(=O)CC(C)(C)C2)C1c1cccs1 (stereo not drawn)	2	-5	4	9	31*
